PubChem BioAssay AID1159580 (chemical genetic matrix, 2015)
Values joined by “and” are separate entries in the source; they are usually repeats but may differ in a detail not shown here. Identical values can stand only once. About 2,000 (36%) of roughly 5,500 compounds were called active. About 18% were inconclusive and are not listed. Rule as the data show it: active = normalized growth mostly below about 0.91 (no sharp cut-off); inconclusive = no clear call, values can overlap the other calls; inactive = mostly above about 0.92. The list shows a part of the results.

Assay: chemical genetic growth profiling, strain panel (AID 1159580);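 also: tested at 20 µM; growth read once vehicle control cultures reached saturation at 30 °C; 1 = growth at the plate median or of vehicle wells; lower values mean less growth of the strain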
Conditions: S. cerevisiae deletion strains, growth OD

Measured: normalized growth

CCn1cc(C(=O)O)c(=O)c2cc3c(cc21)OCO3
inactive: locus YAL013W, strain DEP1, active compounds read low 1.01 | locus YAL021C, strain ccr4, active compounds read low 0.967 | locus YAL026C, strain drs2, active compounds read low 0.982 | locus YAL030W, strain snc1, active compounds read low 0.977 | locus YAL040C, strain CLN3, active compounds read low 0.97 | locus YBL061C, strain skt5, active compounds read low 0.977 | locus YBR009C, strain hhf1, active compounds read low 0.977 | locus YBR021W, strain FUR4, active compounds read low 1.01 | locus YBR023C, strain chs3, active compounds read low 0.957 | locus YBR171W, strain sec66, active compounds read low 0.962 | locus YBR229C, strain ROT2, active compounds read low 1.01 | locus YBR231C, strain swc5, active compounds read low 0.979 | locus YBR279W, strain paf1, active compounds read low 0.977 | locus YCL011C, strain gbp2, active compounds read low 0.974 | locus YCL016C, strain dcc1, active compounds read low 0.988 | locus YCL029C, strain bik1, active compounds read low 0.997 | locus YCL061C, strain MRC1 (second series), active compounds read low 0.991 | locus YCL061C, strain MRC1, active compounds read low 0.971 | locus YCL069W, strain vba3, active compounds read low 0.98 | locus YCR088W, strain abp1, active compounds read low 0.981 | locus YDL005C, strain med2, active compounds read low 0.971 | locus YDL035C, strain GPR1, active compounds read low 1.02 | locus YDL040C, strain nat1, active compounds read low 0.985 | locus YDL074C, strain BRE1, active compounds read low 1.06 | locus YDL101C, strain DUN1, active compounds read low 1.02 | locus YDL134C, strain PPH21, active compounds read low 1 | locus YDL185W, strain tfp1, active compounds read low 0.999 | locus YDL192W, strain arf1, active compounds read low 0.99 | locus YDR001C, strain nth1, active compounds read low 0.979 | locus YDR069C, strain doa4, active compounds read low 0.989 | locus YDR101C, strain arx1, active compounds read low 0.993 | locus YDR137W, strain rgp1, active compounds read low 0.857 | locus YDR150W, strain NUM1, active compounds read low 0.99 | locus YDR159W, strain sac3, active compounds read low 0.996 | locus YDR162C, strain NBP2, active compounds read low 1.01 | locus YDR195W, strain ref2 0.983 | locus YDR297W, strain sur2, active compounds read low 0.98 | locus YDR318W, strain mcm21, active compounds read low 1 | locus YDR334W, strain swr1, active compounds read low 0.955 | locus YDR335W, strain msn5, active compounds read low 0.984 | locus YDR363W, strain ESC2, active compounds read low 0.973 | locus YDR388W, active compounds read low 0.99 | locus YDR392W, strain spt3, active compounds read low 0.914 | locus YDR502C, strain sam2, active compounds read low 1.01 | locus YEL003W, strain gim4, active compounds read low 1 | locus YEL037C, strain rad23, active compounds read low 0.975 | locus YEL061C, strain CIN8 (second series), active compounds read low 0.98 | locus YEL061C, strain CIN8, active compounds read low 1.01 | locus YER002W, strain NOP16, active compounds read low 0.967 | locus YER015W, strain faa2, active compounds read low 0.983 | locus YER016W, strain bim1, active compounds read low 0.993 | locus YER110C, active compounds read low 0.991 | locus YER111C, strain swi4, active compounds read low 0.972 | locus YER155C, strain BEM2 (second series), active compounds read low 0.979 | locus YER155C, strain BEM2, active compounds read low 1.01 | locus YER167W, strain BCK2, active compounds read low 1.01 | locus YFR010W, strain ubp6, active compounds read low 0.97 | locus YGL078C, strain dbp3, active compounds read low 0.99 | locus YGL086W, strain mad1, active compounds read low 1.01 | locus YGL167C, strain pmr1, active compounds read low 0.976 | locus YGL173C, strain kem1, active compounds read low 0.974 | locus YGL227W, strain vid30, active compounds read low 0.978 | locus YGL240W, strain doc1, active compounds read low 0.988 | locus YGL248W, strain PDE1, active compounds read low 1.02 | locus YGL253W, strain hxk2, active compounds read low 0.991 | locus YGR135W, strain pre9, active compounds read low 0.99 | locus YGR229C, strain SMI1, active compounds read low 1.02 | locus YGR252W, strain gcn5, active compounds read low 1 | locus YHR013C, strain ard1, active compounds read low 0.959 | locus YHR027C, strain rpn1, active compounds read low 0.971 | locus YHR030C, strain SLT2, active compounds read low 1.01 and 1.07 | locus YHR079C, strain IRE1 (second series), active compounds read low 0.992 | locus YHR079C, strain IRE1, active compounds read low 1.11 | locus YHR094C, strain hxt1, active compounds read low 0.987 | locus YHR129C, strain ARP1, active compounds read low 1.01 | locus YHR142W, strain chs7, active compounds read low 0.933 | locus YHR200W, strain rpn10, active compounds read low 1 | locus YIL066C, strain RNR3, active compounds read low 1.02 | locus YIL073C, strain SPO22, active compounds read low 0.987 | locus YIL125W, strain kgd1, active compounds read low 0.995 | locus YIR030C, strain dcg1, active compounds read low 0.999 | locus YJL092W, strain hpr5, active compounds read low 0.981 | locus YJL095W, strain BCK1 (second series), active compounds read low 0.983 | locus YJL095W, strain BCK1, active compounds read low 1.03 and 1.04 | locus YJL115W, strain asf1, active compounds read low 0.974 | locus YJL129C, strain trk1, active compounds read low 0.974 | locus YJL134W, strain LCB3, active compounds read low 1.01 | locus YJL154C, strain vps35, active compounds read low 0.969 | locus YJL164C, strain tpk1, active compounds read low 0.997 | locus YJL166W, strain qcr8, active compounds read low 0.969 | locus YJL168C, strain set2, active compounds read low 0.997 | locus YJL187C, strain SWE1 (second series), active compounds read low 1.03 | locus YJL187C, strain SWE1, active compounds read low 0.975 | locus YJR043C, strain POL32, active compounds read low 1.02
